PNC assembly inh – blocks assembly of the perinucleolar compartment; PC3M PTB-GFP, PNC prevalence imaging, 16 h; hits give low values; activity change (PNC), negative = inhibition, % at 10 µM; actives 3.1% (n = 140,000);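 active = readout at or below -70, meaning at least 70% loss of cells showing the perinucleolar compartment, a nuclear body marking cancer cells; inconclusive = readout between -30 and a set limit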;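 also: plate controls were DMSO wells for no effect and camptothecin positive control wells for full effect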
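Compounds are pinned in duplicate onto adhered PC3M cells stably expressing GFP-tagged PTB and incubated 16 h at 37 C. Cells are then fixed, nuclei stained with Hoechst, and PNC-positive cells counted.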
ALDH1A1 inh – inhibitors of human aldehyde dehydrogenase 1A1. Purified ALDH1A1, NADH fluorescence, propionaldehyde substrate. Potency, µM (highest dose often 75.3 µM), for inactives: top-dose activity, negative = inhibition, hits mostly inhibitors. actives 7.3% (n = 220,000). AID 1030;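 also: potency is read from the fitted curve at half-maximal effect; plate controls were no enzyme wells and a reference inhibitor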
HPGD block – blocks human HPGD enzyme activity; Potency, µM, for the others: at the top dose activity change, negative = inhibition, most hits filed as inhibitors; AID 894; P15428; actives 4.3% (n = 150,000); purified HPGD, NADH fluorescence kinetic, PGE2 substrate; also: potency is read from the fitted curve at half-maximal effect
Target sequence (P15428 whole entry, looked up): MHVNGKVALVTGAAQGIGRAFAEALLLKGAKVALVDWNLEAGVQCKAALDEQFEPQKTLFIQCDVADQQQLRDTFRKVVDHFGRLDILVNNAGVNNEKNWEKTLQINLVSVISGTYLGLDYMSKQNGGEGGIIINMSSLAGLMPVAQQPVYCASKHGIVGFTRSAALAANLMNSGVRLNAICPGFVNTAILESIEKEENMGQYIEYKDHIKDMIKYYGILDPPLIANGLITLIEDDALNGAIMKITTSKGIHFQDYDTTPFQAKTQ
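20 nM HPGD preincubated 15 min at room temperature with compound in 50 mM Tris-HCl pH 8, 0.01% Tween 20. Started with 1 mM NAD+ and 30 uM prostaglandin E2; NADH fluorescence (360/450 nm) read 5 times over 30-s intervals, last minus first.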
* = called active by the depositor; ? = inconclusive; · = not tested or not shown; [ ] = another dose, or the depositor's remark. In the library only some 11% were active in any assay of this set; here they are far more common. Unless noted, calls follow the shape of the dose curve; as a rule, active = well fitted inhibition curve with a large enough effect (not every such curve was filed as active); inconclusive = small, poorly fitted or top-dose-only effect, or another doubt; inactive = no such curve, though single readings can be large or run the other way. Unless noted, % is scaled to controls: 0 for no effect and ±100 for the full control effect.

SMILES | PNC assembly inh | ALDH1A1 inh | HPGD block
O=C(CCl)N(c1ccccc1)C1CCS(=O)(=O)C1 (stereo unspecified) | 0.4 | 0.0631µM* | -1.4%
Cc1cc(C)c(S(=O)(=O)Nc2ccccc2-c2ccccc2)c(C)c1 | -27.6 | -5.5% | -7.7%
CCc1ccc(C(=O)OCC(=O)c2c(N)n(CC(C)C)c(=O)n(C)c2=O)cc1 | · | 4.5% | ·
Cc1ccc(C(=O)NC(=S)NCC2CCCO2)cc1Br (stereo unspecified) | -15.0 | 8.91µM* | -10.6%
Oc1ccc(/C=N/NC(=S)NCCN2CCOCC2)c(O)c1 | · | -3.3% | ·
O=C(Cc1ccccc1)Nc1nnc(-c2ccco2)s1 | 8.2 | ? | -23.4%
COC(=O)/C=C/c1ccsc1NC(C)=O | 19.6 | -11.7% | -7.2%
O=C(O)c1cccnc1 | -9.9 | 5.2% | -4.2%
Oc1cccc(-c2nc3ccc4ccccc4c3c3c2CCC3)c1 | 21.1 | ? | ?
Cc1nc(NC(=O)COC(=O)CCS(=O)(=O)c2ccccc2Cl)c(Cl)cc1Cl | -5.3 | ? | -18.7%
CCOC(=O)CCC(NC(=O)CCC(=O)NC(CCC(=O)OCC)C(=O)OCC)C(=O)OCC (stereo unspecified) | -134.0* | 9.6% | -1.1%
CC(c1ccco1)N(C(=O)c1ccc(Cl)s1)c1ccccn1 (stereo unspecified) | 11.1 | ? | -9.3%
COc1c(C=O)c(=O)[nH]c2c(OC)cccc12 | · | ? | -19.9%
COC(=O)c1c(NC(=O)Cc2cccs2)sc2c1CCC(C)C2 (stereo unspecified) | ? | 14.1µM* | 12.6µM*
O=C(NC(=S)Nc1nc(-c2ccccc2)cs1)c1ccco1 | · | 14.1µM* | ·
N#Cc1ccc(NC(=O)COC(=O)C2Cc3ccccc3CN2C(=O)c2ccccc2)cc1 (stereo unspecified) | -97.8* | 5.0% | -11.6%
Cc1ccc(/C=C/C(=O)Nc2cccc3ncccc23)o1 | -0.2 | ? | 31.6µM*
CSCCOC(=O)COc1ccc(/C=N/NC(=O)c2nn(C)cc2Cl)cc1 | -21.3 | 6.7% | 3.98µM*
O=S(=O)(c1ccc2ccccc2c1)N1CCN(C2CCN(Cc3ccccc3)CC2)CC1 | ? | ? | -1.7%
N#Cc1cnn(-c2nc(SCc3ccccc3)nc3sc4c(c23)CCCC4)c1N | 16.1 | 8.91µM* | -24.3%
N#C/C(=C\c1ccncc1)c1nc2ccccc2c(=O)[nH]1 | · | 7.94µM* | ·
O=C(COc1ccccc1)Nc1ccc(S(=O)(=O)N2CCCCCC2)cc1 | 3.0 | -11.5% | -15.5%
Cc1c(CC=C(Cl)Cl)c(=O)[nH]c2c(C)cccc12 | ? | -8.5% | -14.8%
N#C/C(=C\c1ccc(N2CCOCC2)o1)C(=O)NCC1CCCO1 (stereo unspecified) | · | 0.5% | ·
O=C(c1ccccc1)N1CCN(c2ccc([N+](=O)[O-])c(N3CCOCC3)c2)CC1 | ? | 0.891µM* | -9.2%
SMILES | PNC assembly inh | ALDH1A1 inh | HPGD block
O=c1cc(O)c2c(=O)n(C3CCCCC3)c3ccccc3c2o1 | 15.6 | -9.1% | -10.2%
CCOC(=O)C1=C(C)NC(=S)NC1C (stereo unspecified) | · | 0.4% | ·
C#CCn1c(S(=O)(=O)Cc2ccc(F)cc2)nc(-c2ccccc2)c1-c1ccccc1 | -105.9* | 4.7% | -10.8%
CC(C)OCC1CC(CC(=O)Nc2ccc([N+](=O)[O-])cc2)C(=O)O1 (stereo unspecified) | · | -2.0% | ·
C1=C(CN2CCOCC2)COc2c1cccc2OC[C@@H]1CNCCO1 | · | 8.1% | -5.5%
Cc1cc(NC(=O)CSc2nnc(C3CC3)n2N)c([N+](=O)[O-])cc1C | · | -1.1% | ·
COc1cccc(NC(=O)CN(C)CC(=O)Nc2ccc(Br)cc2)c1 | · | 2.5% | ·
CC(C)Cn1c(N)c(C(=O)COC(=O)c2cccnc2Cl)c(=O)n(C)c1=O | · | 0.6% | ·
Cc1ccc(S(=O)(=O)N(Cc2cc3ccccc3[nH]c2=O)c2cccc(C)c2)cc1 | · | -14.7% | ·
O=C(Nc1nccs1)c1nc(-c2ccccc2)n(-c2ccccc2)n1 | -28.2 | 2.6% | -5.9%
CC(=O)c1cccc(NC(=O)C2CCCCC2)c1 | 2.7 | 8.91µM* | -11.9%
O=C(NCc1cccnc1)c1cccs1 | · | 2.0% | ·
CC(=O)c1c(C)nc2ccc(Cl)cn12 | -4.7 | 8.0% | -4.2%
CN1C(=O)S/C(=C/c2cccn2-c2cccc(C(=O)O)c2)C1=O | · | -11.3% | ·
CC(C)CC(N)C(=O)NC(C)C(=O)O (stereo unspecified) | · | 4.0% | -13.4%
O=c1[nH]cnc2scc(C3COc4ccccc4O3)c12 (stereo unspecified) | -17.9 | 2.1% | -17.3%
COc1ccccc1N(CN1C(=O)c2ccccc2C1=O)C(=O)c1cccc(C)c1 | 6.3 | -5.1% | -10.5%
O=C(Nc1nnc(SCC(=O)N2CCCCC2)s1)C1CCCCC1 | -26.9 | ? | 14.1µM*
Cc1cccc(N(CC(N)=O)C2SC(=O)NC2=O)c1 (stereo unspecified) | -100.0* | 2.1% | -11.0%
CCCCNC(=O)C(c1ccc(OCC(=O)OC)c(C(=O)OC)c1)N(CCc1ccccn1)C(=O)CCCCCN1C(=O)NC(c2ccc(-c3ccccc3)cc2)C(C(=O)OCc2ccccc2)=C1C (stereo unspecified) | · | 2.4% | -4.5%
CCOC(=O)C1=C(c2ccccc2)NC(=O)NC1c1ccc(OCC#N)c(OC)c1 (stereo unspecified) | ? | ? | -10.9%
O=C(CCl)Nc1cccc(S(=O)(=O)N2CCCCCC2)c1 | -7.4 | 0.708µM* | ·
COc1ccccc1C(=O)OCc1c(F)cccc1Cl | 43.9 | 7.6% | -8.6%
C=CCn1c(COc2ccc(Cl)cc2)nnc1SCC(=O)N/N=C/c1ccccc1 | -18.2 | -2.1% | -0.5%
ICCc1ccccc1 | · | 3.55µM* | 10µM*
SMILES | PNC assembly inh | ALDH1A1 inh | HPGD block
COc1ccc2c(c1)C(=O)[C@@H](OC(=O)Nc1ccc(C)c(Br)c1)[C@H](c1ccc(OC)c(Br)c1)O2 | · | 2.0% | -12.4%
O=C(C1CCCN(S(=O)(=O)c2cccc3cccnc23)C1)N1CCc2ccccc21 (stereo unspecified) | -23.4 | ? | -8.6%
CC(NC(=O)C(=O)NCC1CCCO1)c1ccccc1 (stereo unspecified) | · | 6.4% | ·
Cc1cc(C)cc(N2C(=O)CC(N3CCOCC3)C2=O)c1 (stereo unspecified) | ? | -4.8% | -4.6%
O=C(CCOc1ccccc1)Nc1ccc(S(=O)(=O)N2CCCC2)cc1 | 10.5 | 22.4µM* | -9.1%
COc1ccc(N2C(=O)CC(N3CCOCC3)C2=O)cc1 (stereo unspecified) | ? | 25.1µM* | -8.7%
CCOC(=O)c1c(C)nc2c(c(SC)nn2-c2ccccc2)c1N | 20.8 | ? | ?
CC(C)C(NC(=O)CC12CC3CC(CC(C3)C1)C2)C(=O)O (stereo unspecified) | ? | 4.6% | -2.1%
C[C@@]1(CCOCc2ccccc2)NC(=O)NC1=O | · | 16.9%[13.5 µM] | -3.3%
c1ccc2c(c1)C(=Nc1ccc(N=C3c4ccccc4-c4ccccc43)cc1)c1ccccc1-2 | · | 17.1%[13.5 µM] | -3.7%
CCCn1c(SCC(=O)NC2CCCCC2C)n[nH]c1=O (stereo unspecified) | 32.5 | -7.6% | -5.4%
CC(C)=C1C2C=CC1C1C(=O)N(c3ccc4c(c3)OCO4)C(=O)C21 (stereo unspecified) | 33.6 | 3.55µM* | -13.6%
CN(C1CCS(=O)(=O)C1)S(=O)(=O)c1ccccc1 (stereo unspecified) | · | -5.5% | ·
CC(=O)N1CCN(C(=O)COc2ccc(Br)cc2)CC1 | -81.3* | ? | -2.9%
Cc1nn(Cc2ccccc2Cl)c(C)c1NC(=O)CCCn1nc([N+](=O)[O-])c(Cl)c1C | -10.9 | 8.91µM* | -10.4%

Assay outcomes: PubChem BioAssay, National Center for Advancing Translational Sciences (NCATS)
